# Pol kappa inh-1: inhibitors of human DNA polymerase kappa; Q9UBT6; purified Pol kappa, fluorescent DNA synthesis assay, 10 min; Potency, µM (top dose mostly 107 µM), without a hit: at the top dose activity, negative = inhibition, actives largely listed as inhibitors; 400,000 compounds, 0.53% hits; further: potency means the concentration at half of the fitted maximal effect; on the % scale 0 is the no-effect control and ±100 the full control effect
# Target sequence (Q9UBT6 whole entry, looked up): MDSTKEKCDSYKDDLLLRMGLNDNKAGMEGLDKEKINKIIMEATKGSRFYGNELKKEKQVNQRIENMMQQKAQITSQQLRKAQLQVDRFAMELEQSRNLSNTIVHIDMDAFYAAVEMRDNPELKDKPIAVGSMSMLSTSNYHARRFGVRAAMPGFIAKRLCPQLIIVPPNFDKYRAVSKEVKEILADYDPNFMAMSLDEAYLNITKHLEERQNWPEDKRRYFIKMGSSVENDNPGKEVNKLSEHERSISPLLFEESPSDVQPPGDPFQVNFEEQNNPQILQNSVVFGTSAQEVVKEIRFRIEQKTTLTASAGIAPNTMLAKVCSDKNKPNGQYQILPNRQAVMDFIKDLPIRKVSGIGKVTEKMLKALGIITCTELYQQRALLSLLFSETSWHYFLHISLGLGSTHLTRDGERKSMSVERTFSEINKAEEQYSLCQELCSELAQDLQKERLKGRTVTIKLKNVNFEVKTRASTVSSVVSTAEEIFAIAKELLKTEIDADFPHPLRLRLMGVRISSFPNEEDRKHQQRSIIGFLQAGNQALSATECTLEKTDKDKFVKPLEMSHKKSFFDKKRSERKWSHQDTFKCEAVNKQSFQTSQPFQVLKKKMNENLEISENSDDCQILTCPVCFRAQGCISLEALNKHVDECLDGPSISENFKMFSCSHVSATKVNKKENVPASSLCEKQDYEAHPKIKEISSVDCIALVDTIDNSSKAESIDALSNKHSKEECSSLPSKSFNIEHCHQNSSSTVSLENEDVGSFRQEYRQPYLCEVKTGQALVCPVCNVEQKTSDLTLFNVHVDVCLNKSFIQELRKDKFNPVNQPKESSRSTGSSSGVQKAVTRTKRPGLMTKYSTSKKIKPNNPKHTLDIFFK
#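 Kinetic fluorescence screen: compound preincubated 15 min RT with 10 nM enzyme; 50 nM substrate (final) initiates; reads at 0/10 min.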
# ALOX12 inh: ALOX12 (human) lipoxygenase inhibition | P18054 | purified 12hLO, xylenol orange hydroperoxide absorbance | Potency, µM (top dose mostly 108 µM), without a hit: top-dose activity change, negative = inhibition, most hits filed as inhibitors | 580,000 compounds, 1.1% hits; further: potency means the concentration at half of the fitted maximal effect; on the % scale 0 is the no-effect control and ±100 the full control effect
#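 Purified human 12hLO (150 nM final) in 25 mM Hepes, 0.01% Triton X-100, pH 7.0 was preincubated 15 min at room temperature with compound. Then 40 uM arachidonic acid was added, 30 min. Hydroperoxide was read by Fe-XO absorbance ratio 573/405 nm.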
# PI5P4K alpha inh: blocks human PI5P4K alpha kinase activity | P48426 | PI5P4Kalpha enzyme, ADP-Glo luminescence, 60 min; hits give low values | 330,000 compounds, 1.2% hits | max response, %; active means max response of -50% or lower; inconclusive means between -30% and -50%; inactive means -30% or higher; further: value at the top dose of about 77 µM; on the % scale 0 is the no-effect control and ±100 the full control effect
#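 PI5P4Kalpha ADP-Glo assay; 5 microM ATP final; 60 min RT reaction; HEPES pH 7.4/EGTA/CHAPS, 5% DMSO; controls lacking substrate or enzyme; luminescent end-point.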
# POLB inh: inhibitors of human DNA polymerase beta | AID 485314 | 340,000 compounds, 1.3% hits | Pol beta primer extension/strand displacement, fluorescence kinetic | P06746 | Potency, µM (doses to about 114 µM), without a hit: at the highest dose activity change, negative = inhibition, hits mostly inhibitors; further: potency means the concentration at half of the fitted maximal effect; on the % scale 0 is the no-effect control and ±100 the full control effect
#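 Homogeneous kinetic assay of primer extension and strand displacement by 10 nM Pol beta, preincubated 15 min at room temperature with compound before 50 nM substrate (final) was added. Read at 0 and 10 min; four-parameter Hill fit.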
# POLI inh: inhibitors of human DNA polymerase iota | Q9UNA4 | Pol iota fluorescent replication assay, 10 min | Potency, µM (series often up to 115 µM), for inactives: top-dose activity, negative = inhibition, actives largely listed as inhibitors | 390,000 compounds, 1% hits; further: potency means the concentration at half of the fitted maximal effect
#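 Pol iota at 10 nM preincubated 15 min with compounds at room temperature; reaction started with fluorescent substrate, 50 nM final. Fluorescence read kinetically at 0 and 10 min; buffer-only wells as negative control.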
# Pol eta inh-1: blocks human DNA polymerase eta activity | Q9Y253 | recombinant Pol eta, fluorescent DNA replication assay | Potency, µM (series often up to 114 µM), inactives show at the highest dose activity change, negative = inhibition, actives largely listed as inhibitors | 390,000 compounds, 1.2% hits | AID 588591; further: potency means the concentration at half of the fitted maximal effect; on the % scale 0 is the no-effect control and ±100 the full control effect
#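 Pol eta (10 nM) was preincubated with compounds for 15 min at room temperature, after which fluorescent replication substrate (50 nM final) was added to start the reaction. Fluorescence was read kinetically at 0 and 10 min.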
# GALK inh confirm: confirmation of human galactokinase (GALK) inhibitors; shares compounds with Pol eta inh-1; purified GALK, Kinase-Glo ATP depletion luminescence; Potency, µM (series often up to 115 µM), for inactives: at the top dose activity, negative = inhibition, hits mostly inhibitors; 150 compounds, 70% hits; AID 2015
# Redox cycling: counter-screen for GALK inhibitors: redox cycling H2O2 generation. 150 compounds, 40% hits. AID 2035. Phenol red-HRP H2O2 redox cycling, absorbance 600 nm. shares compounds with Pol eta inh-1. Potency, µM (titrated, usually from 115 µM), for the others: top-dose activity change, negative = H2O2 signal, usual class: inhibitors
# HEK293 tox: counter-screen for GALK inhibitors: HEK293 cell cytotoxicity. shares compounds with Pol eta inh-1. Potency, µM (series often up to 46.1 µM), inactives show top-dose activity change, negative = cytotoxicity, actives largely listed as inhibitors. 170 compounds, 10% hits. HEK-293 viability, ATP luminescence (CellTiter-Glo), 24/48 h; further: potency means the concentration at half of the fitted maximal effect; on the % scale 0 is the no-effect control and ±100 the full control effect
# Pol kappa inh-2: Pol kappa (human) inhibition, cherry-pick confirmation; Potency, µM, hits mostly inhibitors; 920 compounds, 76% hits; purified Pol-kappa, fluorescent strand-displacement substrate; shares compounds with Pol eta inh-1; further: potency means the concentration at half of the fitted maximal effect
# Pol eta inh-2: Pol eta (human) inhibition, cherry-pick confirmation | Pol eta primer extension, TAMRA/BHQ fluorescence, 10 min | 2,600 compounds, 64% hits | shares compounds with Pol eta inh-1 | Potency, µM, actives largely listed as inhibitors | AID 720502; further: potency means the concentration at half of the fitted maximal effect
# * marks the source's active call; other numbers are inactive results; ? = inconclusive; / = not tested or not shown; [ ] = another dose, or the depositor's remark. The list is not random: actives were taken first. Their share in the collection is about 2.9%. Unless noted, the call rests on the fitted dose curve; in most records, active means well fitted curve in the direction sought with a large enough effect; inconclusive means small, poorly fitted or top-dose-only effect, or another doubt; inactive means no such curve, though single readings can be large; an effect the other way counts as inactive or inconclusive.
SMILES,Pol kappa inh-1,ALOX12 inh,PI5P4K alpha inh,POLB inh,POLI inh,Pol eta inh-1,Pol eta inh-2,others
CC(C)C12CN3CC(C(C)C)(CN(C1)C3c1c[nH]c3ccccc13)C2=O (centres undefined),/,6%,/,/,/,/,/,
CC1(C)CC(=O)C2=C(C1)NC(Nc1nc3ccccc3o1)=NC2c1cccnc1 (centres undefined),-21%,/,/,/,18%,/,/,HEK293 tox=9%
Cc1cccc(/C=N/NC(=O)c2ccc(-c3ccccc3)cc2)c1,/,-3%,/,/,/,/,/,
O=Cc1ccc(-c2ccccc2OC(F)(F)F)o1,-13%,0%,-7,14%,0%,-16%,/,
O=C(O)c1cc([N+](=O)[O-])ccc1-c1ccc([N+](=O)[O-])cc1C(=O)O,/,?,0,/,/,20µM*,60*,Pol kappa inh-2=3.8*
CCc1oc(C(=O)O)cc1COC,-29%,-6%,7,22µM*,?,28µM*,30*,
S=C(Nc1ccc(Cl)cc1Cl)Nc1ccccc1Oc1ccccc1,-4%,/,-1,-5%,2%,-17%,/,
CCc1cc(C(=O)Nc2ccc(S(=O)(=O)NC3=NCCCCC3)cc2)sc1C,50µM*,?,?,/,22µM*,56µM*,?,
Cc1[nH]c2ccccc2c1C(C(=O)O)N1CCN(c2cc(C)c3ccccc3n2)CC1 (centres undefined),/,-28%,/,/,/,/,/,
COc1cccc(NS(=O)(=O)c2ccc3[nH]cc(C(=O)N(C)C4CCCCC4)c(=O)c3c2)c1,-6%[60.1 µM],?,/,-12%,?,56µM*,?,Pol kappa inh-2=?
Cc1cccc(Oc2ccccc2NS(=O)(=O)c2ccc(CCC(=O)O)cc2)c1,-44%,?,-14,/,?,20µM*,85*,Pol kappa inh-2=19*
CCCNC(=O)NC(=O)CNc1cccc(C)c1C(=O)OC,/,0%,/,/,/,/,/,
COC(=O)c1ccc(C)c(NC(=O)CSc2sc3c(O)cc(=O)[nH]c3c2C#N)c1,22µM*,?,-64*,35µM*,13µM*,10µM*,?,Pol kappa inh-2=?
Cc1ccccc1NC1=C/C(=N\S(=O)(=O)c2ccc(C(=O)O)cc2)c2ccccc2C1=O,-11%,?,-29,35µM*,0.89µM*,5µM*,/,GALK inh confirm=8.4µM*;Redox cycling=5.3µM*;HEK293 tox=25µM*
CCN1CCC(NC(=O)CN(C)Cc2ccc(C(F)(F)F)cc2)CC1,/,-3%,/,/,/,/,/,
Cc1cc(C(=O)COC(=O)c2nn(C)c(=O)c3ccccc23)c(C)n1CC(F)(F)F,/,-23%,/,/,/,/,/,
Cc1cccc2cc(/C=N/NC(=O)c3ccccc3O)c(Cl)nc12,-3%,-17%,-1,28µM*,-14%,?,?,
Cn1cc(CN2CCOC[C@H]2c2nc(C(C)(C)C)co2)c2ccccc21,/,20%[176 µM],/,/,/,/,/,
Cc1cc(NS(=O)(=O)c2ccc(NC(=O)/C=C/c3ccco3)cc2)nc(C)n1,79µM*,?,-10,0%,?,28µM*,34*,
NC1=NC(=O)/C(=C/c2ccc(Br)cc2)S1,0%,10%,-3,2%,13%,5%,/,
O=C(Nc1ccc(S(=O)(=O)Nc2ncccn2)cc1)c1ccc(S(=O)(=O)N2CCCC2)cc1,3%,0%,-14,-25%,16%,-4%,/,
CCCn1nc(C(=O)N2CC(C(=O)N3CCOCC3)Oc3ccccc32)c2ccccc2c1=O (centres undefined),/,21%,/,/,/,/,/,
CCOc1cc(-c2ccc3c(c2)OCO3)cc(=[O+]CC)c2c(C)oc(C)c12,50µM*,/,/,/,50µM*,/,48*,Pol kappa inh-2=?
CCc1cccc(NC(=O)CCS(=O)(=O)c2ccc(Br)cc2)c1,0%,-4%,-13,7.1µM*,-2%,25µM*,85*,Pol kappa inh-2=42*
O=C(O)c1ccc(C=C(c2nc3ccccc3s2)c2nc3ccccc3s2)cc1,-11%,?,11,0%,?,40µM*,?,
SMILES,Pol kappa inh-1,ALOX12 inh,PI5P4K alpha inh,POLB inh,POLI inh,Pol eta inh-1,Pol eta inh-2,others
Nc1nnc(CC(=O)N/N=C/c2ccc(-c3cccc(C(=O)O)c3)o2)s1,25µM*,16%,-57*,-1%,11µM*,18µM*,60*,
O=C(Cc1ccc(Br)cc1)N/N=C/c1ccc(-c2cccc(C(=O)O)c2)o1,?,0%,?,?,23%,22µM*,30*,
COC(=O)c1ccc(N)cc1O,-19%,-1%,3,11%,2%,7%,/,
CCOc1ccc(-c2cc3c(=O)n(CCNC(=O)c4cccc(N(C)C)c4)ccn3n2)cc1,/,49%,/,/,/,/,/,
CC1(C)Cc2c(C#N)c(N3CCN(C(=O)c4ccco4)CC3)nc(Cc3ccccc3)c2CO1,-4%,?,-7,15%,-4%,-19%,/,
COc1cc(NC(=O)c2cc3ccccc3cc2O)c(OC)cc1Cl,7%,79%,-5,-19%,-6%,-1%,/,
CC(=O)Oc1cccc(/C=c2\sc3nc(-c4ccco4)nn3c2=O)c1,?,3%,-8,22µM*,?,13µM*,48*,
O=C(Nc1cccc(C(=O)O)c1)/C(=C\c1ccco1)NC(=O)c1ccc(Br)o1,79µM*,-12%,?,?,?,18µM*,38*,Pol kappa inh-2=24*
N#Cc1c(-c2ccccc2)nc(SCC(=O)Nc2ccc(OC(F)(F)Cl)cc2)[nH]c1=O,5%,?,?,22µM*,12%,?,/,Pol kappa inh-2=?
Cc1noc(/C=C/c2ccccc2F)c1S(=O)(=O)N1CCCC(C(=O)N2CCC(C)CC2)C1 (centres undefined),/,-4%,/,/,/,/,/,

# High-throughput results: PubChem BioAssay, National Center for Advancing Translational Sciences (NCATS)
